NPC1 prom act: NPC1 promoter activation. Huh7 NPC1 promoter luciferase reporter, 24 h. Potency, µM (titrated, usually from 9.22 µM), without a hit: top-dose activation, actives largely listed as activators. 320,000 compounds, 2.4% hits. AID 485313; also: % of control where 0% means no effect; nearly all actives have a fitted effect of over 60% in size
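Luciferase expression driven by the NPC1 promoter was measured in stably transfected Huh7 cells after a 24 h compound incubation, using a luciferase reagent and a luminescence read.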
ELG1 genotoxic: induces genotoxicity in HEK293T cells with luciferase-tagged ELG1; 330,000 compounds, 1.3% hits; AID 504466; HEK293T ELG1-luciferase reporter, luminescence, 16 h; Potency, µM (series often up to 46 µM), for the others: top-dose activity change, positive = activation, hits mostly activators; also: % of control where 0% means no effect; nearly all actives have a fitted effect of over 60% in size
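Quantitative HTS format in 1536-well plates. HEK293T ELG1-luciferase reporter cells receive test compound and are incubated 16 hr at 37 °C, 5% CO2; ONE-Glo added, 30 min room temperature, then luminescence read.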
ELG1 DNA repair: ELG1-dependent DNA repair inhibition. HEK293T ELG1-luciferase reporter, luminescence, 16 h; DNA damage induced by 5-fluorouridine. Potency, µM (top dose mostly 46.1 µM), for inactives: top-dose activity change, negative = inhibition, most hits filed as inhibitors. 330,000 compounds, 2.3% hits. AID 504467; also: % is scaled to controls: 0 for no effect and ±100 for the full control effect; nearly all actives have a fitted effect of over 55% in size
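Cells (2,000 per well) received 5-fluorouridine plus test compound or DMSO and were incubated 16 hr at 37 °C, 5% CO2. Luciferase activity was read by luminescence 30 min after ONE-Glo addition; signal suppression marked inhibition of damage-induced ELG1 function.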
FLuc counter: firefly luciferase modulation, counter-screen for miR-21 project | P08659 | purified FLuc, Km substrates, luminescence inhibition | Potency, µM (series often up to 57.5 µM), without a hit: at the top dose activity change, negative = inhibition, most hits filed as inhibitors | 360,000 compounds, 6.9% hits | AID 588342;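 also: plate controls were vehicle for no effect and reference inhibitor for full effect; nearly all actives have a fitted effect of over 55% in size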
Target sequence (P08659 whole entry, looked up): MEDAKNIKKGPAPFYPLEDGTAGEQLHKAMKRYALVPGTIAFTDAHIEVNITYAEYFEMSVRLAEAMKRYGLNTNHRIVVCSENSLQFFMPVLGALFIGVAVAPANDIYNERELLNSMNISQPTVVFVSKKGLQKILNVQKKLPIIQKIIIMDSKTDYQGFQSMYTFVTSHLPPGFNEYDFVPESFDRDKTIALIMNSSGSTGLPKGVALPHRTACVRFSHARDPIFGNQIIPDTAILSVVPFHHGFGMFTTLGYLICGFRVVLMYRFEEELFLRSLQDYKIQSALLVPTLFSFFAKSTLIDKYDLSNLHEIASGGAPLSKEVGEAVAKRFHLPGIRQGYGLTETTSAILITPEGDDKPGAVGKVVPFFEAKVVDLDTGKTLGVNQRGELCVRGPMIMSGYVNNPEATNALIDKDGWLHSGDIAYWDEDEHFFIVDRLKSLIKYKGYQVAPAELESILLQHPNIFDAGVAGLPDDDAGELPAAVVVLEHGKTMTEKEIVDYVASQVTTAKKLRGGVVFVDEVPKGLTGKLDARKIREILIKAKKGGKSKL
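Purified P. pyralis luciferase (10nM final) with 10uM D-luciferin and 10uM ATP (Km levels) in 50mM Tris acetate pH 7.5, 10mM Mg acetate, 0.01% Tween-20, 0.05% BSA; qHTS 6-point titration, ~60 µM downward; luminescence read.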
SMN2 splice enh: SMN2 splice variant enhancement; AID 1458; HEK293 SMN2-luciferase splicing reporter, luminescence, 30-36 h; 210,000 compounds, 2.8% hits; Potency, µM (titrated, usually from 46.1 µM), for the others: at the highest dose activity change, positive = activation, actives largely listed as activators; also: % of control where 0% means no effect; nearly all actives have a fitted effect of over 55% in size
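qHTS luciferase splicing reporter: luminescence rises when SMN2 exon 7 is included in transfected HEK293 cells. Compound exposure lasted 30-36 h at 37C, with 4.5 mM final sodium butyrate as control, followed by a ONE-Glo read.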
Rab9 promoter act: activators of Rab9 promoter; Potency, µM (highest dose often 9.22 µM), for inactives: top-dose activation, negative = inhibition, actives largely listed as activators; 320,000 compounds, 2.8% hits; Huh7 Rab9 promoter-luciferase reporter, luminescence, 24 h; AID 485297; also: % of control where 0% means no effect; nearly all actives have a fitted effect of over 60% in size
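Cell-based reporter: Huh7 stable for Rab9 promoter-driven luciferase, plated in reduced-serum medium with 10% FBS at 1500 cells/well, compound-treated 24 h at 37 °C, luminescence read after 10 min reagent.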
The depositor's hits bear a star; u = inconclusive; x = not tested or not shown; [ ] = remark or other dose. This is a sample that favours compounds with a hit; in the whole collection about 9.4% have one here. Calls follow the shape of the dose curve; as a rule, active = well fitted curve in the direction sought with a large enough effect; inconclusive = small, poorly fitted or top-dose-only effect, or another doubt; inactive = no such curve, though single readings can be large; an effect the other way counts as inactive or inconclusive. Potency is read from the fitted curve at half-maximal effect.

SMILES	NPC1 prom act	ELG1 genotoxic	ELG1 DNA repair	FLuc counter	SMN2 splice enh	Rab9 promoter act
CC(=O)N1CCc2cc(S(=O)(=O)NC(Cc3ccccc3)C(=O)Nc3cccc(C)c3)ccc21 (stereo not drawn)	x	x	x	-14%	-36%	x
Cn1c(S(=O)(=O)Cc2ccc(Cl)cc2)nc2ccccc21	-4%	-13%	-1%	-6%	x	-6%
NS(=O)(=O)c1ccc(N/N=C/C=C/c2ccccc2[N+](=O)[O-])cc1	u	u	u	17µM*	x	u
CC1CCCN(Cc2c(O)ccc3c2O/C(=C\c2ccco2)C3=O)C1 (stereo not drawn)	2%	0%	5%	1%	8%	-5%
CCCCn1c(N)c(N(CCOC)C(=O)CSc2n[nH]c(-c3ccc(OC)cc3)n2)c(=O)[nH]c1=O	-6%	3%	12%	24µM*	x	14%
Cc1ccc(N2C(=O)CS(=O)(=O)C23C(=O)N(Cc2ccc(Cl)cc2)c2ccccc23)cc1C (stereo not drawn)	x	x	x	5%	x	x
COc1ccc(CCN2C(=O)c3cccc4cccc(c34)C2=O)cc1OC	27%	2%	6%	-10%	-12%	-8%
O=C1Nc2ccccc2S/C1=C/Nc1cccc(Cl)c1	u	u	u	8.5µM*	-3%	4.5µM*
CC1CCN(C(=O)CSc2ccc(-c3ccc4c(c3)OCCO4)nn2)CC1	2%	-1%	u	11µM*	x	14%
Cc1ccc([N+](=O)[O-])cc1S(=O)(=O)N1CCn2cccc2C1c1ccccc1F (stereo not drawn)	x	x	x	-8%	x	x
COC(=O)c1cn(NC(=O)C2CCCCC2)c(=O)c2ccccc12	2%	-6%	17%	3%	-2%	6.3µM*
COc1ccc(-c2csc(N3N=C(C)C(C)C3=O)n2)cc1 (stereo not drawn)	u	9%	u	8.5µM*	u	4.5µM*
COc1ccc(C(=O)/C=C/c2ccccc2)cc1	x	x	x	x	21%	x
COc1ccc(-c2n[nH]c(C)c2-c2ccc(Cl)cc2)c(O)c1	2%	-6%	0%	1%	-16%	3%
CCc1ccccc1-n1nnc(-c2nc(-c3ccccc3F)no2)c1C	x	x	x	1.2µM*	x	x
COc1ccc(CCn2c(-c3cccc([N+](=O)[O-])c3)nc3nc4ccccc4nc32)cc1OC	2%	-2%	u	-1%	-10%	10%
CCn1nc2cc(C(=O)NCCc3cccs3)ccc2c1OC	2.5µM*	u	u	6.7µM*	u	1.1µM*
CCCn1c(-c2ccc(F)cc2)nc2c(NCCN(CC)CC)nc(C)nc21	x	x	x	x	-2%	x
COc1ccc(CCN(C)Cc2ccc(C(=O)Nc3ccccc3)cc2)cc1OC	-11%	-7%	7.3µM*	-4%	x	-7%
COc1cc(-c2nnc(SCC(=O)c3ccc(C)cc3)o2)cc(OC)c1OC	2%	-18%	u	6%	-9%	-3%
Cc1sc2nc(C3CC3)nc(N3CCN(C(=O)c4ccc(Cl)cc4)CC3)c2c1C	1%	0%	23µM*	2%	x	-1%
CCC1Sc2ccccc2N(CC(=O)NCc2ccc(C)cc2)C1=O (stereo not drawn)	x	x	x	-6%	x	x
COc1cc([N+](=O)[O-])ccc1-c1ccc(/C=N/NC(=O)c2ccccc2O)o1	1%	-12%	15µM*	u	x	-4%
N#Cc1ccccc1NC(=O)COc1ccc2c(c1)OCO2	4µM*	u	u	21µM*	x	3.5µM*
OCc1cnc(SCc2ccccc2)n1Cc1ccccc1	0%	-1%	-6%	0%	-2%	-1%
SMILES	NPC1 prom act	ELG1 genotoxic	ELG1 DNA repair	FLuc counter	SMN2 splice enh	Rab9 promoter act
COc1ccc(-c2nnc(NC(=O)c3ccc(S(=O)(=O)N4CCCc5ccccc54)cc3)o2)cc1	-1%	-8%	u	-2%	-92%	-4%
Cc1ccccc1Nc1nc(N)nc(CCl)n1	-37%	-11%	u	-25%	x	-46%
CCc1ccccc1NC(=O)CCc1c(C)nc2cc(-c3ccccc3)nn2c1C	x	x	x	2%	-2%	x
Cc1ccccc1Oc1nc2c(c(=O)n(C)c(=O)n2C)n1Cc1ccc(Br)cc1	x	x	x	-6%	1%	x
CC(C)Oc1ccc(C(=O)NCc2cccs2)cc1	30%	u	u	13µM*	22%	u
O=C(c1ccc2c(c1)N(Cc1ccc(Cl)cc1)C(=O)c1ccccc1S2(=O)=O)N1CCCC1	x	x	x	-5%	-9%	x
C=CCn1c(=S)[nH]c2cc(-c3ccccc3)sc2c1=O	25%	9%	u	1.9µM*	x	19%
CC(=O)Nc1ncc(N=Nc2cccc(C(F)(F)F)c2)s1	2%	13%	0%	0%	x	19%
CCOC(=O)CSc1nc2cc3c(cc2cc1C)OCO3	-6%	0%	4%	2%	x	-2%
CC(=O)OC(C(=O)Nc1nccs1)c1ccccc1 (stereo not drawn)	-1%	-6%	5%	1%	x	9%
CCn1ccc2c(OCC(=O)Nc3ccc(OC)cc3OC)cccc2c1=O	x	x	x	-5%	x	x
O=C(O)COc1ccc2occ(C(=O)c3ccccc3)c2c1	-3%	-1%	12%	u	9%	-8%
Cc1nc(SCC(=O)N2CCOCC2)c2c3c(sc2n1)CCC3	x	-2%	21µM*	x	x	x
Cc1cccc(NC(=O)Cn2c(=O)n(CCc3ccccc3)c(=O)c3sc4ccccc4c32)c1	x	x	x	2%	8%	x
O=S(=O)(c1cccc(-c2cn3ccccc3n2)c1)N1CCCCC1	-1%	-10%	-15%	u	x	-3%
Clc1ncccc1-c1nnn(-c2ccccc2Br)n1	23%	u	u	17µM*	x	25%
O=C(Cc1ccccc1)Nc1ccc2c(c1)OC1(CCCC1)O2	2.5µM*	u	u	4.8µM*	x	2.5µM*
Cc1csc(NC(=O)c2ccc(Cn3nc(C)c(Br)c3C)o2)n1	0%	0%	9.2µM*	-11%	x	-2%
CC(C)(C)OC(=O)NCc1ccc(CNC(=O)c2nc[nH]c2C(=O)N2CCN(C(=O)OC(C)(C)C)CC2)cc1	-4%	-13%	12µM*	1%	x	-5%
O=C(O)CSc1cc(NS(=O)(=O)c2ccc(Br)cc2)c2ccccc2c1O	-32%	-16%	15µM*	u	x	-32%
CCN(C(=O)c1cc2c(s1)-c1c(C)cccc1OC2)c1cc(C)ccc1C	x	x	x	-11%	-4%	x
COc1cc(-c2nc(-c3ccc4c(c3)-c3ccccc3S4(=O)=O)c(-c3ccccc3)[nH]2)cc(OC)c1O	7%	-12%	4.6µM*	6.7µM*	13%	1%

Bioassay records from PubChem BioAssay.
